High-throughput results (PubChem BioAssay)
M1 antag – human M1 muscarinic receptor antagonists, primary screen, CHO-K1 cells, Fluo-8 calcium fluorescence, 1536-well. CHO-K1 hM1, ACh EC80 antagonist. inhibition, % at 3 µM. Muscarinic acetylcholine receptor M1 (Homo sapiens), P11229. hit rate 1.3% among 360,000;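 active means percent inhibition above its own plate's cutoff, namely the mean of that plate's compound wells plus 3 SD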;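 further: peak over basal fluorescence ratio during 140 s after agonist addition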
Target sequence (P11229 whole entry, looked up): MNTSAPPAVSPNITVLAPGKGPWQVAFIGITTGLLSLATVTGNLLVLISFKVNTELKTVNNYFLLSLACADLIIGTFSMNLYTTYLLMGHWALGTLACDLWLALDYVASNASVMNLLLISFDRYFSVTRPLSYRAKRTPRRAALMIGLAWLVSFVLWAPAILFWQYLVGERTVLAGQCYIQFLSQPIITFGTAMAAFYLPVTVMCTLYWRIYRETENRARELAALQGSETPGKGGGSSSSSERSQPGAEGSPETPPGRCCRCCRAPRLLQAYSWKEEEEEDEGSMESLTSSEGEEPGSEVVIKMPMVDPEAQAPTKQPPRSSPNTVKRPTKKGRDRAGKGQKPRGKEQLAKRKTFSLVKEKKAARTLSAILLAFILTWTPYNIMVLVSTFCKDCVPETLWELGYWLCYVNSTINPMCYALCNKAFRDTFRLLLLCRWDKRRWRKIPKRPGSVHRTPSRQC
CHO-K1 Ca ag – counter-screen for M1 agonists: effect in parental CHO-K1 cells. Fluo-8 calcium fluorescence; scaled to maximal ATP response, vehicle zero. activation, % at 3 µM. hit rate 0.48% among 360,000; in the data active means activation above about 15%;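 further: untransfected CHO-K1 host cells lacking M1 receptor as counterscreen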
M1 PAM – human M1 muscarinic receptor positive allosteric modulators, primary screen, CHO-K1 cells, Fluo-8 calcium fluorescence, 1536-well | Muscarinic acetylcholine receptor M1 (Homo sapiens), P11229 | CHO-K1 hM1, ACh EC20; 0% = ACh EC20, 100% = maximal ACh | activation, % at 3 µM | hit rate 0.088% among 360,000; in the data active means activation above about 19%, passing the limit was not always enough
M1 ag – human M1 muscarinic receptor agonists, primary screen, Fluo-8 calcium fluorescence, CHO-K1 cells, HTS; Muscarinic acetylcholine receptor M1 (Homo sapiens), P11229; CHO-K1 hM1, agonist mode; 0% DMSO, 100% acetylcholine EC100; activation, % at 3 µM; hit rate 0.33% among 360,000;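 active means activation above the run's mean compound activation plus 3 SD, cut at about 16% in these data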;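 further: peak over basal fluorescence ratio within a 140 s kinetic read after compound addition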
CHO-K1 Ca antag – M1 antagonist counterscreen hit in parental CHO-K1 cells; ATP-induced calcium, Fluo-8 fluorescence; inhibition, % at 3 µM; hit rate 0.6% among 360,000; AID 602250;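 active means inhibition above a per-plate cutoff, the plate's mean sample inhibition plus 3 SD, cut at about 24% in these data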
M1 PAM parental – nonselective calcium activators in parental CHO-K1 cells, primary screen, counter-screen for M1 PAM project, cell-based, Fluo-8 calcium fluorescence, full deck, 1536-well. ATP EC20; 0% at ATP EC20, 100% at ATP max. activation, % at 3 µM. hit rate 0.02% among 360,000;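 active means activation above the run cutoff, the mean activation of all test compounds plus 3 SD, cut at about 40% in these data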;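 further: peak over basal fluorescence ratio in a 140 s read after ATP addition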
Of the large screens only hits and unclear results are named; the others gave an inactive call. Sampled rows, rich in hits. Any-hit rate of the full collection: about 2.4%.

CC(C)(C)N(Cc1ccccc1)C(=O)c1ccc(Cl)cc1[N+](=O)[O-]	M1 antag 38.9
COc1ccccc1NS(=O)(=O)c1cccc(NC(=O)Nc2ccccc2)c1	M1 antag 59.2, CHO-K1 Ca ag 18.4, CHO-K1 Ca antag 37.0
CCN1C(=O)[C@H]2[C@H]3CN=C(SCc4ccc(C)cc4)N3[C@@](Cc3ccccc3)(C(=O)OC)[C@H]2C1=O	none
COc1ccc(S(=O)(=O)N(CC(=O)Nc2ccc3c(c2)OCO3)c2ccccc2OC)cc1	M1 antag 31
CC(C(=O)N1CCCC1)N(C)CC(=O)Nc1cccc(F)c1 (stereo unspecified)	none
CCCCNC(=O)C1(C)CCN1C(=O)c1cc(OC)ccc1Br (stereo unspecified)	none
O=C(NCCCN1CCCC1)c1ccc2c(c1)N(Cc1ccccc1)CCS2	none
N#Cc1ccc(CNC(=O)N2CCOCC2)cc1	none (no result: CHO-K1 Ca ag, CHO-K1 Ca antag, M1 PAM parental)
O=C(NC(c1ccc(Cl)cc1)c1cnccn1)C1CCN(CCCOc2ccccc2)CC1 (stereo unspecified)	none
O=C(c1ccc(Br)c(S(=O)(=O)N2CCOCC2)c1)N1CCN(C/C=C/c2ccccc2)CC1	M1 antag 69.9
COc1ccc(CN(C)CC(=O)N(C)CC(=O)Nc2ccccc2Br)cc1F	none
CCCc1cc(C(=O)Nc2cc(OC)ccc2OC)cs1	CHO-K1 Ca antag 25
O=C1C=C(c2cccnc2)CCC1	none
Cc1ccc(C(=O)Nn2c(N)c(S(=O)(=O)c3ccc(C)cc3)c3nc4ccccc4nc32)cc1	M1 antag 20.4
O=C(CCCOc1ccc(Br)cc1)Nc1ccc(S(=O)(=O)N2CCOCC2)cc1	M1 antag 31.7
COc1ccccc1NC(=O)Nc1nc(C(C)(C)C)cs1	CHO-K1 Ca ag 31
OCCCCNCc1ccc(OCc2ccccc2)cc1	none
Cc1cc(C)c(C(=O)CN2C(=O)NC3(CCCCCC3)C2=O)cc1C	none
CCCCNC(=S)N(C)/N=C/c1ccc(OCC(=O)Nc2ccc(OC)cc2)c(OC)c1	M1 antag 33.9
COc1ccc(S(=O)(=O)N2CCOCC2)cc1NC(=O)CO/N=C/c1ccccc1OC(F)F	CHO-K1 Ca ag 15.1
CCc1ccc(NC(=O)c2ccc3c(=O)n4c(nc3c2)CCCCC4)cc1	none
Cc1cc(C(=O)NCCCN2CCN(C3CCCCC3)CC2)n(-c2ccccc2)n1	M1 ag 36
Cc1cc(C(=O)N2CCCC(C)(C(=O)NS(=O)(=O)C3CC3)C2)nn1C(C)(C)C (stereo unspecified)	none
CCCCc1nc2cc(C(=O)NCc3nccn3CC)ccc2o1	M1 antag 87
Cc1cc(F)ccc1S(=O)(=O)Nc1ccccc1C(=O)NC1CCN(Cc2ccccc2)CC1	none
CCOC(=O)N1CCN(C2=Nc3cccc4cccc2c34)CC1	M1 antag 84
Cn1c(=O)c2c(nc(CN3CCN(CCO)CC3)n2Cc2ccccc2Cl)n(C)c1=O	none
CC(=O)Cc1nsc(NC(=O)c2cn(-c3ccccc3)nc2-c2ccc(Br)cc2)n1	CHO-K1 Ca antag 25
OC(CCN1CCC2CCC(C2)C1)c1ccc(Br)cc1 (stereo unspecified)	M1 antag 37
Cc1cc(NC(=O)CS(=O)(=O)c2cn(Cc3cccc(Cl)c3)c3ccccc23)no1	M1 ag 26
COC(=O)c1oc2c(c1C)C1(CCC2)SCCS1	M1 antag 30
Cc1c(CCOC(=O)C23CC4(C)CC(C)(CC(C)(C4)C2)C3)sc[n+]1CC(=O)c1ccccc1	M1 antag 32
CCCCCCCCCCOC(=O)Cn1c(COc2cccc(C)c2)[n+](C)c2ccccc21	M1 antag 36.2
CC1(C)CC(=O)C=C(Nc2ccc(O)c(C(=O)O)c2)C1	M1 PAM 29.6
COc1ccccc1NOC(=O)CCOc1ccccc1	none
COc1cccc(CNc2cnc3ccccc3c2)c1O	CHO-K1 Ca ag 16
CCCCSCCCNC(=O)c1ccc2c(c1)N(CC)C(=O)c1ccccc1S2=O (stereo unspecified)	none
O=C(NCC1(N2CCCCC2)CCCCC1)c1ccc(NS(=O)(=O)c2ccccc2)cc1	CHO-K1 Ca antag 28
C#Cc1ccc(NC(=O)C2(C)CCN2C(=O)C2(c3ccccc3)CCCC2)cc1 (stereo unspecified)	none
COc1ccc(CNc2ncnc3sccc23)cc1	M1 antag 31.2
CC(=O)N1CCc2cc(Br)cc(S(=O)(=O)N3CCN(C(=O)c4ccco4)CC3)c21	CHO-K1 Ca antag 24
CCC(C)c1ccc(S(=O)(=O)N2CCN(c3ccccn3)CC2)cc1 (stereo unspecified)	none
CN(Cc1ccc(C#CCCO)cc1)CC1CCCN(CCc2ccc(Cl)cc2)C1 (stereo unspecified)	M1 antag 40
CCN(C(=O)CSc1nnc(-c2ccc(OC)cc2)n1C(C)C)C1CCS(=O)(=O)C1 (stereo unspecified)	none
CCN1CCN(c2ccc(NC(=O)c3ccc(Cl)c(N4CCCC4=O)c3)cc2)CC1	M1 antag 23
O=C(NC1CCCCC1)C1COc2ccccc2O1 (stereo unspecified)	M1 antag 45.9
COc1ccc(NC(=O)N(C)C[C@H]2Oc3c(NC(=O)Nc4ccc5c(c4)OCO5)cccc3C(=O)N([C@H](C)CO)C[C@@H]2C)cc1	none
CCCCCn1c(CN2CC(C)OC(C)C2)nc2c1c(=O)n(C)c(=O)n2C (stereo unspecified)	CHO-K1 Ca antag 24
CCCCn1nnnc1C(c1ccccc1)N1CCN(C/C=C/c2ccccc2)CC1 (stereo unspecified)	M1 antag 53
COc1ccccc1NC(=S)NC(=O)Cc1ccc(Cl)cc1	none
CC(=O)c1c(C)[nH]c(C(=O)OCC(=O)Nc2ccc(Cl)cc2[N+](=O)[O-])c1C	M1 antag 33.5, CHO-K1 Ca antag 37.2
CCn1c(COc2cc(C)ccc2C(C)C)nnc1SCC(=O)Nc1nccs1	none
O=C(NCCCn1ccnc1)c1cc(Cl)cc(Cl)c1	none
Fc1ccccc1Cn1c2[n+](c3ccc(C(F)(F)F)cc31)CCCCC2	M1 antag 34
CCOC(=O)N1CCN(C(=O)c2ccc3c(=O)n(CCc4ccccc4)c(=O)[nH]c3c2)CC1	M1 antag 49
